TDP43 rescue: inhibitors of TDP-43 toxicity in yeast; TDP-43 expressing yeast growth rescue, BacTiter-Glo, 24 h; Potency, µM (titrated, usually from 46.1 µM), inactives show at the top dose growth rescue (activation), usual class: activators; 1.8% of 410,000 active; further: % of control where 0% means no effect; nearly all actives have a fitted effect of over 50% in size
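Growth rescue of TDP-43-toxic yeast measured as ATP luminescence (BacTiter-Glo). Cells grown to mid-log in raffinose, induced in galactose at OD600=0.02, exposed to compound 24 hr at 30 deg C.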
FUS suppressor: rescues growth of FUS-expressing yeast. S. cerevisiae FUS-expressing, growth rescue, OD600, 24 h. Potency, µM (series often up to 76.6 µM), hits mostly activators. 0.24% of 390,000 active. AID 1347120;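 further: plate controls were DMSO vehicle for no effect and reference control for full effect; nearly all actives have a fitted effect of over 55% in size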
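Quantitative HTS measuring growth restoration of FUS-toxic yeast. Galactose-induced cells (OD 0.005) were exposed 24hr at 30C to compounds at several concentrations, then absorbance at 600 nm was recorded.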
aSyn rescue: rescues yeast growth from alpha-synuclein toxicity; Yeast expressing alpha-synuclein, growth rescue, BacTiter-Glo, 24 h; Potency, µM (top dose mostly 46.1 µM), inactives show at the highest dose growth rescue (activation), usual class: activators; 0.14% of 370,000 active; AID 652106; further: % of control where 0% means no effect; nearly all actives have a fitted effect of over 65% in size
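Rescue of yeast growth: cells expressing toxic alpha-synuclein, induced in galactose at OD600 0.02, incubated with compound 24 h at 30 C. ATP luminescence quantified growth; inhibitors of toxicity appear as activators.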
Abeta yeast res: compounds reversing amyloid beta toxicity in yeast | yeast expressing A-beta42, growth rescue, OD600, 48 h; response scale: 0% DMSO, 100% iron-clioquinol control | Potency, µM (doses to about 46.1 µM), usual class: activators | 0.063% of 410,000 active; further: nearly all actives have a fitted effect of over 55% in size
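Growth rescue measured by 600 nm absorbance after 48 h yeast culture at 30 C with compound. Values normalized between DMSO and an equimolar ferric chloride plus clioquinol control.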
* hit, by the source's call; i = inactive; ? = inconclusive; · = not tested or not shown. Only some compounds are listed: those with a hit (about 2.1% of all), similar ones and a draw of the others. The call rests on the fitted dose curve; in most records, active means well fitted curve in the direction sought with a large enough effect; inconclusive means small, poorly fitted or top-dose-only effect, or another doubt; inactive means no such curve, though single readings can be large; an effect the other way counts as inactive or inconclusive. Potency means the concentration at half of the fitted maximal effect.

SMILES | TDP43 rescue | FUS suppressor | aSyn rescue | Abeta yeast res
Cc1ccc(C2CCN(C(=S)Nc3cccc(C)c3)C2)cc1 (stereo not drawn) | 22.4µM* | ? | 1.3% | 12.6µM*
O=C(Cn1ncc2c1-c1ccccc1OC2)N1CCN(c2ccccc2F)CC1 | 23.4% | i | · | i
CCOC(=O)c1oc2ccc(S(=O)(=O)n3nc(-c4ccc(Br)cc4)cc3N)cc2c1C | 22.5% | i | · | i
COc1ccc(OC)c(C(C(=O)NC2CCCCC2)N(Cc2ccco2)C(=O)c2ccccn2)c1 (stereo not drawn) | -7.4% | i | -1.3% | i
COc1ccc(C2Nc3ccccc3C(=O)N2Cc2ccncc2)cc1COc1ccc(NC(C)=O)cc1 (stereo not drawn) | · | i | · | ·
N#Cc1c(NCc2ccccc2)ccnc1Cl | 14.1µM* | i | 14.9% | i
CC1(C(=O)Nc2cccc3ncccc23)CCN1C(=O)Cc1ccc(-c2ccccc2)cc1 (stereo not drawn) | 25.1µM* | ? | 7.1% | i
O=C(Cn1nc(Cl)nc1Cl)c1ccc2c(c1)OCCO2 | 11.2µM* | ? | -5.4% | i
CC(=O)NCC(=O)N1CCCC(C(=O)c2ccc(Oc3ccccc3)cc2)C1 (stereo not drawn) | -5.1% | i | 3.5% | i
Cc1cc(-c2ccc(S(=O)(=O)Nc3ccc(Cl)cc3C)cc2)on1 | 15.8µM* | i | · | i
CC(CC(=O)Nc1ccc2c(c1)c(=O)n(C)n2Cc1ccc(F)cc1)C(F)(F)F (stereo not drawn) | 22.0% | i | -2.5% | i
O=C1CS(=O)(=O)C2(C(=O)N(Cc3ccccc3)c3ccccc32)N1c1ccc(F)c(Cl)c1 (stereo not drawn) | 20µM* | i | 11.8% | i
COc1ccc(-c2noc(-c3cc(C(C)C)[nH]n3)n2)cc1 | 20µM* | i | · | ?
Cc1cccc(C)c1OCc1cc(=O)n2c3c(sc2n1)CCCC3 | 35.5µM* | i | · | i
Cc1ccc(-c2cnc(C3CC3)o2)cc1S(=O)(=O)Nc1ccccc1 | 31.6µM* | i | ? | i
O=C(/C=C/c1c(F)cccc1Cl)c1ccc(O)cc1 | 7.94µM* | i | ? | ?
Cc1ccc2oc(=O)n(CCCOc3ccccc3)c2c1 | 35.5µM* | i | 8.0% | i
COCCNc1nc(Oc2cccc(NC(C)=O)c2)c2sc(-c3ccccc3)cc2n1 | 34.4% | i | 4.2% | i
COc1cccc(CNC(=O)c2cccc(Br)c2)c1 | 22.4µM* | i | -20.1% | i
COC(=O)c1cc2oc3ccccc3c2n1Cc1ccc(C)cc1 | 8.1% | i | · | i
CCCCCN(C(=O)CCC(=O)OC(C)C(=O)NCc1ccccc1)c1c(N)n(CCCC)c(=O)[nH]c1=O (stereo not drawn) | -8.5% | i | -4.7% | i
O=S(=O)(Nc1ccc(Br)cn1)c1ccc(Cl)s1 | 11.2µM* | i | 4.7% | i
Cc1ccc(NC(=O)CN(C)S(=O)(=O)c2cccc3nsnc23)cc1 | 24.1% | i | 0.8% | i
Cc1cccc2sc(NC(=O)CN(C)S(=O)(=O)c3cccs3)nc12 | 15.8µM* | i | 21.6% | i
CC1CCN(S(=O)(=O)c2ccc(C(=O)OC(C)C(=O)N(C)C3CCCCC3)cc2)CC1 (stereo not drawn) | -19.2% | i | -6.2% | i
SMILES | TDP43 rescue | FUS suppressor | aSyn rescue | Abeta yeast res
O=C(CNCc1ccccc1)Nc1ccccc1-c1ccccc1 | -0.6% | i | -0.5% | i
CC1=C(C(=O)OCc2ccc(C)cc2)C(c2ccccc2F)CC(=O)N1 (stereo not drawn) | -4.5% | i | · | i
CCc1ccc2oc(-c3cc(N=Cc4cccc(OC)c4O)ccc3O)nc2c1 | 15.8µM* | i | -0.3% | i
NC(=S)N/N=C\c1c2ccccc2cc2ccccc12 | 20µM* | i | ? | ?
C=CCn1c(SCC(=O)Nc2cc3oc4ccccc4c3cc2OC)nnc1-c1cnccn1 | 17.4% | i | 1.8% | i
COc1ccc(C(=O)NC2CCCc3ccccc32)cc1Br (stereo not drawn) | 14.1µM* | i | 3.3% | i
C[C@H](NC(=O)c1nc[nH]c1C(=O)N[C@@H](Cc1ccccc1)C(=O)OC(C)(C)C)c1ccccc1 | 16.0% | ? | 7.9% | i
COc1ccc(CCNc2cc(C)nc3c(-c4ccccc4)cnn23)cc1OC | -17.9% | ? | -7.7% | i
CCN(Cc1nc2ccccc2c(=O)[nH]1)C(=O)c1cccc(OCc2c(C)noc2C)c1 | 14.6% | i | -0.6% | i
CCOc1ccc(N2CC(C(=O)NC3=NCCS3)CC2=O)cc1 (stereo not drawn) | 8.6% | i | -3.0% | i
COc1ccc(NS(=O)(=O)c2cnc(N)nc2)cc1Cl | -2.8% | i | · | i
CCOC(=O)c1c(C)nc(C(Cl)(Cl)Cl)nc1N | 11.2µM* | i | 0.3% | i
COc1cccc(C2CC(=O)Nc3c2c(=O)n(C)c2nc4ccccc4n32)c1OC (stereo not drawn) | 4.8% | i | 1.2% | i
CC(C)c1cc(-c2nc(-c3ccccc3)no2)n[nH]1 | -4.3% | i | · | i
CNC(=S)/N=C/NOCc1ccc(Cl)cc1Cl | 10µM* | i | -21.1% | i
COc1cccc(-c2cc3nc(-c4ccco4)cc(N4CCN(C(C)=O)CC4)n3n2)c1 | · | i | · | ·
S=C(NCCSCc1ccc(Cl)cc1)Nc1ccccc1 | 25.1µM* | · | -14.9% | i
O=C(/C=C/c1ccco1)OCn1nnc2ccccc2c1=O | ? | i | 1.2% | i
CCCCCCCCN1C(=O)[C@@H](CC(=O)N2CCN(C(=O)C3CC3)CC2)C[C@@]2(C(=O)OC)C1=C[C@H](COCc1ccccc1)O[C@@H]2C | · | 28.2µM* | · | ·
CCCNC(=O)N(C)C[C@@H]1Oc2cc(C#C[C@H](C)O)ccc2S(=O)(=O)N([C@H](C)CO)C[C@H]1C | 5.7% | i | 5.01µM* | i
N#CC1(N2CCN(C(=O)c3ccccc3)CC2)CCCCC1 | -1.6% | i | -1.9% | i
CCOC(=O)c1ccc(NC(=O)c2nc[nH]c2C(=O)N[C@@H](C)C(=O)OC(C)(C)C)cc1 | 28.2µM* | i | 5.6% | i
CCC1CCc2sc(C(=O)N(C)CC(=O)Nc3ccc(OC)cc3)cc2C1 (stereo not drawn) | 11.2µM* | i | 24.0% | i
Cc1nc(Cl)sc1C(=O)Nc1cccc(C(F)(F)F)c1 | 6.1% | i | 0.1% | i
O=C(CC(=O)c1ccccc1)c1ccccc1 | -17.7% | · | 6.3% | i
Cc1cc(C(=O)CN2C(=O)C3CC=CCC3C2=O)c(C)n1-c1ccccc1 (stereo not drawn) | -39.2% | 31.6µM* | ? | i
O=C(NNC(=O)c1ccccn1)c1ccc(OC(F)F)cc1 | 31.6µM* | i | ? | i
COc1ccccc1NC(=O)Cn1nc(-c2ccc(C)cc2)c2c(c1=O)CCCC2 | 31.6µM* | i | · | i
